TGFb SMAD3 inh: qHTS for Inhibitors of TGF-b; HepG2 CAGA-GFP TGF-b/SMAD3 reporter, GFP fluorescence, 18 h; TGF-beta stimulated, 500 pg/mL final; Potency, µM (highest dose often 46.1 µM), for inactives: at the highest dose activity, negative = inhibition, usual class: inhibitors; 410,000 compounds, 1.2% hits; AID 588855, 2011; also: potency is read from the fitted curve at half-maximal effect; % is scaled to controls: 0 for no effect and ±100 for the full control effect; nearly all actives have a fitted effect of over 65% in size
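HEPG2 CAGA-GFP reporter cells (1000/well, DMEM with 1% FBS) received compounds, then recombinant TGF-beta at 500 pg/mL final for 18 hours at 37 degrees C. Per-cell GFP summed per well was normalised to unstimulated and stimulated DMSO controls before curve fitting.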
DT40 TDP1 no CPT: qHTS for Inhibitors of human tyrosyl-DNA phosphodiesterase 1 (TDP1): qHTS in cells in absence of CPT; DT40 Tdp1-/- hTDP1 cells, no CPT, ATP luminescence, 48 h; Potency, µM (series often up to 46.2 µM), for the others: at the highest dose activity change, negative = growth inhibition, hits mostly inhibitors; 420,000 compounds, 15% hits; AID 686978, 2013; also: potency is read from the fitted curve at half-maximal effect; % is scaled to controls: 0 for no effect and ±100 for the full control effect; nearly all actives have a fitted effect of over 55% in size
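Seeded 400 DT40-hTDP1 cells/well (vehicle DMSO, no 20 nM CPT); pinned compounds; ≥48 hr at 37 °C; CellTiter-Glo luminescence as viability measure.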
S-ASM inh: Inhibitors of Secretory Acid Sphingomyelinase (S-ASM): qHTS. placental ASM, HMU-PC fluorogenic substrate, 60 min. Potency, µM (series often up to 57.5 µM), for inactives: top-dose activity change, negative = inhibition, most hits filed as inhibitors. 340,000 compounds, 0.006% hits. Sphingomyelin phosphodiesterase (Homo sapiens), P17405; also: potency is read from the fitted curve at half-maximal effect
Target sequence (P17405 47-631 limits assumed): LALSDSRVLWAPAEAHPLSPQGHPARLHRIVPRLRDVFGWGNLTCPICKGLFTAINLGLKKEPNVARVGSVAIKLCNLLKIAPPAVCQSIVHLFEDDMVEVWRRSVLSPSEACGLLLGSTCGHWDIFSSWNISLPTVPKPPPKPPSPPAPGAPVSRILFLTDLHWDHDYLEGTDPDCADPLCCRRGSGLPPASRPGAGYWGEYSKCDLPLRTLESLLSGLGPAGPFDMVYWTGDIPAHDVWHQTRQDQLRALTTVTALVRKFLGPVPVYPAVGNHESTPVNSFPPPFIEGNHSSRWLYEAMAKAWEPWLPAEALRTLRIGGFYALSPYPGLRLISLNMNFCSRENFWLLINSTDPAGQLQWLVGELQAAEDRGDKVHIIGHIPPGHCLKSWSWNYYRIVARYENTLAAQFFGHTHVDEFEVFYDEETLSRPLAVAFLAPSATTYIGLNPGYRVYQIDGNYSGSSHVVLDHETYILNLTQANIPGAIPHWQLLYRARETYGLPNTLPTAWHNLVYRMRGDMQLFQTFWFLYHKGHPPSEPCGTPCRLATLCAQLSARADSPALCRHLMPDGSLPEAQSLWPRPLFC
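Human placenta-derived ASM preincubated with compound 10 min at room temperature, then reacted with 9 uM (final) fluorogenic HMU-PC substrate for 60 min at 37 C. Stop solution raises pH to 10; fluorescence read at Ex 386/Em 447 nm.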
TDP1 cell CPT: qHTS for Inhibitors of human tyrosyl-DNA phosphodiesterase 1 (TDP1): qHTS in cells in presence of CPT; Potency, µM (titrated, usually from 46.2 µM), for the others: top-dose activity change, negative = growth inhibition, actives largely listed as inhibitors; chicken DT40 Tdp1-/-;hTDP1 cells + 20 nM CPT, ATP luminescence, 48 h; 420,000 compounds, 12% hits; also: potency is read from the fitted curve at half-maximal effect; % is scaled to controls: 0 for no effect and ±100 for the full control effect; nearly all actives have a fitted effect of over 55% in size
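Cell growth measured by CellTiter-Glo luminescence after a minimum 48 h, 37 C compound exposure with 20 nM CPT in Tdp1-knockout DT40 cells stably expressing hTDP1, seeded 400/well; qHTS titration format.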
HepG2 viability: qHTS for Inhibitors of TGF-b: Cytotox Counterscreen; HepG2 CAGA-GFP viability, ATP luminescence, 18 h; AID 588856, 2011; Potency, µM (doses to about 46.1 µM), for the others: top-dose activity change, negative = cytotoxicity, most hits filed as cytotoxic; 410,000 compounds, 0.76% hits; also: potency is read from the fitted curve at half-maximal effect
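HepG2 CAGA-GFP cells (1000/well, DMEM with 1% FBS) received compound, then TGF-beta at 500 pg/mL final, and were incubated 18 hours at 37 degrees C. Viability was read by CellTiter-Glo luminescence. Media-only wells were set as complete cell-killing and DMSO as no toxicity.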
IL1B secr inh: qHTS for Inhibitors of Inflammasome Signaling: IL-1-beta AlphaLISA Primary Screen; THP-1 LPS/ATP IL-1B secretion, AlphaLISA, 16 h; active compounds read low; activity change, % at 57.5 µM; 360,000 compounds, 4.7% hits; in the data active = activity change below about -50%; inconclusive = mostly about -30% to -49%; also: % is scaled to controls: 0 for no effect and ±100 for the full control effect
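THP-1 cells pretreated 1 hr with compounds (up to 57.5 uM final), then stimulated with LPS (250 ng/mL final) plus ATP (1.25 mM final); secreted IL-1B measured by AlphaLISA after 16 hr, decreased signal indicating inhibition.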
Active calls of the source: *. An excerpt weighted towards active compounds, which were near 19% of everything screened. Unless noted, calls follow the shape of the dose curve; as a rule, active = well fitted curve in the direction sought with a large enough effect; inconclusive = small, poorly fitted or top-dose-only effect, or another doubt; inactive = no such curve, though single readings can be large; an effect the other way counts as inactive or inconclusive.

Results for Cc1ccc(S(=O)(=O)N2C[C@@H]3[C@H]4CC[C@H](C4)[C@@H]3[C@@H](C)[C@@H]2c2ccn(Cc3ccccc3)c2)cc1 ?
TGFb SMAD3 inh: -0.2%; DT40 TDP1 no CPT: inconclusive; S-ASM inh: -5.5%; TDP1 cell CPT: inconclusive; HepG2 viability: -10.1%; IL1B secr inh: 0.0

What do the screens show for `COc1ccc(S(=O)(=O)N2CCCCCC2)cc1C(=O)N(CC(C)C)C1CCS(=O)(=O)C1` (stereo unspecified)?
TGFb SMAD3 inh: -24.6%; DT40 TDP1 no CPT: -29.2%; S-ASM inh: -1.7%; TDP1 cell CPT: -2.2%; HepG2 viability: -10.7%; IL1B secr inh: 4.7

Results for Cn1nc(-c2cccnc2)nc2c(=O)n(C)c(=O)nc1-2 ?
TGFb SMAD3 inh: 2.24µM*; DT40 TDP1 no CPT: 1.26µM*; TDP1 cell CPT: 1.12µM*; HepG2 viability: 2.82µM*

How did O=C(c1ccc(S(=O)(=O)NCC2CCCO2)cc1)N1CCc2ccccc21 (stereo unspecified) do in these assays?
TGFb SMAD3 inh: -19.1%; DT40 TDP1 no CPT: 20.6µM*; S-ASM inh: 3.1%; TDP1 cell CPT: 20.6µM*; HepG2 viability: -4.7%; IL1B secr inh: 7.5

How did COc1ccccc1CNC(=O)Cn1ncc2c(=O)oc3ccc(C)cc3c21 do in these assays?
TGFb SMAD3 inh: 0.2%; DT40 TDP1 no CPT: -19.3%; TDP1 cell CPT: -20.6%; HepG2 viability: 5.8%

What do the screens show for `CCc1cc(-c2nc(N)ncc2-c2ccc(Br)cc2)c(O)cc1OC`?
TGFb SMAD3 inh: inconclusive; DT40 TDP1 no CPT: inconclusive; S-ASM inh: -13.4%; TDP1 cell CPT: inconclusive; HepG2 viability: 22.4µM*; IL1B secr inh: 36.6

How did OC[C@H]1O[C@@H](n2cnc3c2NC=NC[C@H]3O)C[C@@H]1O do in these assays?
DT40 TDP1 no CPT: -16.6%; TDP1 cell CPT: -13.3%

What do the screens show for `O=C(NCCCn1ccnc1)c1ccccc1NS(=O)(=O)c1ccc(F)c(F)c1`?
TGFb SMAD3 inh: 11.8%; DT40 TDP1 no CPT: inconclusive; S-ASM inh: 6.6%; TDP1 cell CPT: 15.8µM*; HepG2 viability: 2.0%; IL1B secr inh: -1.6

How did COCCCNC(=O)c1cc(-c2ccc(OC)cc2)nc2n[nH]c(-c3ccc(Cl)cc3)c12 do in these assays?
TGFb SMAD3 inh: -18.6%; DT40 TDP1 no CPT: 4.5%; TDP1 cell CPT: 8.7%; HepG2 viability: -16.4%

What do the screens show for `Cn1c(=O)cc(NCCc2ccccc2)[nH]c1=O`?
TGFb SMAD3 inh: -5.0%; DT40 TDP1 no CPT: 10.3µM*; S-ASM inh: -0.2%; TDP1 cell CPT: 7.31µM*; HepG2 viability: 0.3%; IL1B secr inh: 28.0

What do the screens show for `COCCC(=O)N1CCCC(C(=O)c2ccc(Oc3ccccc3)cc2)C1` (stereo unspecified)?
TGFb SMAD3 inh: -28.6%; DT40 TDP1 no CPT: 20.6µM*; S-ASM inh: -3.0%; TDP1 cell CPT: -28.9%; HepG2 viability: -24.1%; IL1B secr inh: -1.2

How did Cc1ccc(C)c(N2CCN(CCCNC(=O)Cn3c(=O)c4cccn4c4cccnc43)CC2)c1 do in these assays?
TGFb SMAD3 inh: 3.0%; DT40 TDP1 no CPT: inconclusive; S-ASM inh: 2.8%; TDP1 cell CPT: 20.6µM*; HepG2 viability: -14.7%; IL1B secr inh: inconclusive

How did COc1ccc(-c2nc(-c3ccccn3)nc(N3CCN(C)CC3)c2C#N)cc1 do in these assays?
TGFb SMAD3 inh: -13.3%; DT40 TDP1 no CPT: 0.8%; S-ASM inh: -2.2%; TDP1 cell CPT: -2.4%; HepG2 viability: -15.8%; IL1B secr inh: inconclusive

Results for COc1ccc(SC[C@H](Cc2ccccc2)N2CC[C@@H](C(C)(C)C)CCC2=O)cc1 ?
TGFb SMAD3 inh: inconclusive; DT40 TDP1 no CPT: inconclusive; S-ASM inh: -7.1%; TDP1 cell CPT: 18.4µM*; HepG2 viability: 3.6%; IL1B secr inh: -50.8*

Results for O=C(C#Cc1ccccc1)c1ccco1 ?
TGFb SMAD3 inh: 3.16µM*; DT40 TDP1 no CPT: 0.581µM*; S-ASM inh: -1.3%; TDP1 cell CPT: 1.3µM*; HepG2 viability: 11.2µM*; IL1B secr inh: -100.6*

What do the screens show for `CCN(CC)S(=O)(=O)c1cccc(N=Nc2sc(N)nc2C)c1`?
TGFb SMAD3 inh: -18.3%; DT40 TDP1 no CPT: -28.6%; S-ASM inh: -13.2%; TDP1 cell CPT: inconclusive; HepG2 viability: -39.9%; IL1B secr inh: 0.0

Results for COc1ccc2[nH]c(=O)c(C(c3nnnn3C3CCCC3)N3CCN(Cc4ccc5c(c4)OCO5)CC3)cc2c1 (stereo unspecified) ?
TGFb SMAD3 inh: -9.3%; DT40 TDP1 no CPT: inconclusive; S-ASM inh: 111.0%; TDP1 cell CPT: 25.9µM*; HepG2 viability: 1.6%; IL1B secr inh: inconclusive

Results for Cc1ccc([N+](=O)[O-])cc1S(=O)(=O)Nc1ccc(C(=O)NCc2ccccn2)cc1 ?
TGFb SMAD3 inh: 2.5%; DT40 TDP1 no CPT: 7.0%; S-ASM inh: 5.3%; TDP1 cell CPT: 10.6%; HepG2 viability: -13.1%; IL1B secr inh: 17.9

Results for CCNCC(=O)N1c2ccccc2CCc2ccc(NC(=O)OC(C)C)cc21 ?
TGFb SMAD3 inh: inconclusive; DT40 TDP1 no CPT: 16.4µM*; S-ASM inh: -3.3%; TDP1 cell CPT: inconclusive; HepG2 viability: -34.3%; IL1B secr inh: -66.2*

How did COc1cccc(Cn2c3ccc(NC(=O)Cc4ccccc4C)cc3c(=O)n2C)c1 do in these assays?
TGFb SMAD3 inh: 7.7%; DT40 TDP1 no CPT: inconclusive; TDP1 cell CPT: inconclusive; HepG2 viability: -4.0%; IL1B secr inh: -21.5

How did Cn1ccsc1=NC(=O)c1ccc(S(=O)(=O)C(F)F)cc1 do in these assays?
TGFb SMAD3 inh: 32.0%; DT40 TDP1 no CPT: inconclusive; S-ASM inh: -1.1%; TDP1 cell CPT: -23.8%; HepG2 viability: 2.3%; IL1B secr inh: -3.4

How did CCCC(=O)N1CCCC1(C)C(=O)Nc1ccc(OC(F)F)cc1 (stereo unspecified) do in these assays?
TGFb SMAD3 inh: 8.1%; DT40 TDP1 no CPT: -6.5%; TDP1 cell CPT: 9.0%; HepG2 viability: 12.5%; IL1B secr inh: 26.8

Source: PubChem (National Center for Advancing Translational Sciences (NCATS))
